ROC1-CUL1 inh: human ROC1-CUL1 E3 ligase inhibition; in vitro K48 di-Ub FRET, acceptor:donor ratio, 45 min; 0.6% of 140,000 active; inhibition, % at 10 µM; P62877+Q13616; in the data active = inhibition above about 25%
Target sequence (P62877 whole entry, looked up): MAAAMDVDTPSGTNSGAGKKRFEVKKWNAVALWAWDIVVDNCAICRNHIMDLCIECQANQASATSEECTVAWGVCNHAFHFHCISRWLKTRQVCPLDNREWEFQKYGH
Target sequence (Q13616 whole entry, looked up): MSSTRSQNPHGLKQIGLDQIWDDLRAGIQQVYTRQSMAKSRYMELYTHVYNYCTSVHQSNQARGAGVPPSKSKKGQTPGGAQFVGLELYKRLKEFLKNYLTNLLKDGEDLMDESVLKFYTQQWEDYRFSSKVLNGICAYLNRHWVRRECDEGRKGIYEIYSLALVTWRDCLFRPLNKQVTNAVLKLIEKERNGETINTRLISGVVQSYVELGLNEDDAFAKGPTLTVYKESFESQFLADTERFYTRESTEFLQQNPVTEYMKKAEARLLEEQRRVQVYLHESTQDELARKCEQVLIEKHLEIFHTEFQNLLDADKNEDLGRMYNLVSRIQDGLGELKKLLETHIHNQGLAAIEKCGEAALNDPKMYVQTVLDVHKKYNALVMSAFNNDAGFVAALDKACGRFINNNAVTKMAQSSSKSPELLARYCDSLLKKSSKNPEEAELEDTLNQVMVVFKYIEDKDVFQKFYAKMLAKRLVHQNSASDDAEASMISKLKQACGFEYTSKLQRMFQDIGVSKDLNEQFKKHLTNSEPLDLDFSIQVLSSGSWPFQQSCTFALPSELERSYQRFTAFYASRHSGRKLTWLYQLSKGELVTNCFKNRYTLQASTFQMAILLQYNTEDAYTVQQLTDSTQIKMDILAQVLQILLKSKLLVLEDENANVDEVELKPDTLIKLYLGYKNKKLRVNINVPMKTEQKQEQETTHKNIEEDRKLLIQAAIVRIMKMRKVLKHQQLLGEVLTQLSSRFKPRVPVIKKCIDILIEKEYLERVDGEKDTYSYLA
An asterisk follows results filed as active. The entries come from a sample that favours hits as a whole.

SMILES	ROC1-CUL1 inh
Cc1nc(SCC(=O)Nc2ccc3c(c2)OCCO3)c2c3c(sc2n1)CCCC3	42*
O=C1C=CC(=O)C(C(C=NCc2ccccc2)[N+](=O)[O-])=C1 (configuration not stated)	97*
COC(=O)c1c(C)sc(-c2c(-c3ccc4c(c3)OCCO4)[nH]c3c2c(=O)[nH]c(=O)n3C)c1O	27*
CC1=C(C#N)c2nc(N)c(C#N)c(C)c2/C1=C\c1ccc(OCc2cccc(C(=O)O)c2)cc1	98*
CCOC(=O)C(NC(=O)c1ccc(Cl)cc1Cl)(Nc1ccc(Cl)cc1)C(F)(F)F (configuration not stated)	-9
CCOC(=O)c1ccc(NC(=O)CCCCCN2C(=O)/C(=C\c3ccc(Cl)cc3)SC2=S)cc1	-6
CN=C1CC=CC=C(C(=O)/C=C/c2cccc(C#N)c2)C1=O	49*
COc1ccc(CN2CCCC(CO)(Cc3ccc(F)cc3)C2)cc1 (configuration not stated)	-5
CCOc1cc(/C=C2/SC(=O)N(C(C)C)C2=O)cc(Br)c1OC	-4
CC1=NN(c2nc(-c3ccc(Br)cc3)cs2)C(=O)C1N=Nc1nccs1 (configuration not stated)	78*
Cc1cccc(-[n+]2c([O-])c(Cc3ccccc3)c(=O)n3nc(C)ccc32)c1	0
OCNc1nc2c3ccccc3nc(CCN3CCCCC3)n2n1	46*
C=CCc1cc(/C=N\NC(=O)C(NC(=O)c2ccc3c(c2)OCO3)C(C)C)cc(OC)c1O (configuration not stated)	-7
COc1ccc(-c2occ(C(=O)O)c2C(=O)O)cc1	47*
O=C1/C(=C/c2ccco2)SC(=S)N1c1ccccc1Br	-4
Cc1ccc(C(=O)/C=C/c2ccco2)c(O)c1	34*
O=C1C=C(N2CCCCC2)c2ccccc2C1=O	80*
CCOC(=O)C1CCN(Cc2cccc(OCC(O)CN3CCN(CC)CC3)c2)CC1 (configuration not stated)	12
C=CCn1c(SCC(=O)Nc2cccc(C(F)(F)F)c2)nc2scc(-c3ccco3)c2c1=O	34*
CC(=O)N1c2ccccc2C(=O)C1C (configuration not stated)	-3
Cc1cc(C)cc(NS(=O)(=O)c2ccc3c(c2)C(=O)C(C(=O)NCCc2ccccc2)C=N3)c1 (configuration not stated)	-8
COc1cc(/C=C2\C(=O)NN(c3ccccc3)C2=O)cc(Br)c1OCCCOc1ccc(Cl)cc1	55*
CC(=O)/C(C#N)=C/c1ccc(C#N)o1	3
Fc1ccc(-c2sc(Nc3ccc(Cl)c(Cl)c3)nc2C(F)(F)F)cc1	7
CC(=O)N1CCC(NCc2cccnc2N2CCN(c3ccccc3C)CC2)CC1	-1
SMILES	ROC1-CUL1 inh
CCn1c(COc2ccc(OC)cc2)nnc1SCC(=O)Nc1cccc(C(F)(F)F)c1	-9
CC(=O)Nc1ccc(Oc2cc(NC(=O)c3ccccc3)cc([N+](=O)[O-])c2)cc1	7
O=S(=O)(Cc1ccccc1Cl)NC1CC2CCC1C2 (configuration not stated)	11
CSc1nc(Oc2cc(C)cc(C(C)C)c2)cc(-n2ncc(C#N)c2N)n1	4
CN=C1CC=C(Br)C=C(C(=O)/C=C/c2ccc(C#N)cc2)C1=O	4
COc1ccc(OCC(=O)N2CCCC(CCC(=O)NC3CC3)C2)cc1 (configuration not stated)	-4
Cc1cccc(N2NC(=O)/C(=C\c3cccs3)C2=O)c1	-6
COc1cc(/C=C2/C(=O)NN(c3ccccc3)C2=O)cc(Br)c1OC(C)=O	-1
COc1cc(C(=O)Nc2ncc(Cc3ccc(Cl)cc3)s2)cc(OC)c1OC	-1
CN1CCCCC1C(=O)NCc1cccnc1N1CCOCC1 (configuration not stated)	5
CCOc1cc(/C=C2\C(=O)NN(c3ccccc3)C2=O)cc(Br)c1OCCCOc1cccc(C)c1	35*
CC1=NN(c2ccc(F)cc2)C(=O)C1C=Nc1cccc2ccccc12 (configuration not stated)	-8
CC(C)(C)C(=O)O[C@@H]1[C@@H](OC(=O)C(C)(C)C)[C@H](O)[C@@H](CO)O[C@H]1Sc1ccccc1	4
O=C(CN1C(=O)c2ccccc2C1=O)Nc1ccc(I)cc1	-6
CN1C(=O)C(Cc2cccc(Oc3ccccc3)c2)C(=O)N(C)C1=O	0
CC(C)(O)C(=O)/C=C/c1cccc2ccccc12	54*
COCCN1CCCC2(CCN(C(=O)Cc3cccs3)C2)C1=O (configuration not stated)	7
Nc1nnc(SCC(=O)Nc2ccc(S(=O)(=O)Nc3ncccn3)cc2)s1	-7
CC(C)N1C(=O)/C(=C/c2ccc3c(c2)OCO3)C(=O)N(Cc2ccco2)C1=O	102*
Cc1cc(C(=O)O)ccc1-n1c(C)ccc1C	99*
COc1ccc(Nc2ccc([N+](=O)[O-])cn2)cc1Cl	2
O=C(O)COc1ccc(Br)cc1/C=C1/SC(=O)N(CC(=O)N2CCCC2)C1=O	-9
CCc1c(C)c(C#N)c2nc3ccccc3n2c1Nc1ccc(N(CC)CC)cc1	-4
COc1cc(Br)c(Br)c(C=Nc2ccc(NC(=O)c3ccccc3Br)cc2)c1O	15
Cc1ccc(N2CC(C)Cn3c2nc2c3c(=O)n(C)c(=O)n2C)cc1 (configuration not stated)	-7
SMILES	ROC1-CUL1 inh
Cc1[nH][nH]c(=O)c1C(c1cccc(OCc2ccccc2Cl)c1)c1c(C)[nH][nH]c1=O	-9
O=C1SC(SCc2ccccc2Cl)=N/C1=C\c1ccco1	-5
CCOc1ccccc1-c1nc(CN(C)C(C)c2nc(C)cs2)c(C)o1 (configuration not stated)	-2
COC(=O)c1ccc(C(=O)OC)c(NC(=O)CN(C)C)c1	51*
COCCCn1c(CN(C)C2CCCc3ccccc32)cnc1S(C)(=O)=O (configuration not stated)	-6
CC(C)(C)c1ccc(C(=O)NC(Nc2ccc3ccccc3c2)C(Cl)(Cl)Cl)cc1 (configuration not stated)	2
CCCCN1CC(C(=O)Nc2cccc(C)c2)CC1=O (configuration not stated)	-3
CN1C(=O)c2ccccc2C(O)c2ccccc21 (configuration not stated)	-2
COc1cc(/C=c2/sc3n(c2=O)C(c2cccc(F)c2)C2=C(N=3)c3ccccc3CC2)cc(I)c1O (configuration not stated)	-2
C#CCOc1ccc(/C=C2/C(=O)N(c3ccc(C)cc3)N=C2C)cc1OCC	-5
c1cc(-c2nccs2)nc(-c2nccs2)c1	6
COc1ccc(/C=C2\COc3ccccc3C2=O)cc1OC	12
CC(C)Oc1ccc(C(=O)C2C(=O)C(=O)N(c3ccccn3)C2c2ccc(Cl)cc2)cc1 (configuration not stated)	-4
O=C(Nc1cccc(O)c1)c1cnn2c(C(F)(F)F)cc(-c3ccc(Br)cc3)nc12	4
CC(C)CC(=O)NC1CC(C)(C)Cc2nc(N3CCOCC3)ncc21 (configuration not stated)	-10
COc1ccc(/C=C2\C(=O)N(C)C(=O)N(c3ccccc3)C2=O)c(OC)c1	10
O=C(CN1CCN(CCO)CC1)N1CCCC(c2ccc(F)cc2)c2ccc(F)cc21 (configuration not stated)	-2
CCCOc1ccccc1/C=N/NC(=O)COc1ccccc1OC	-5
CCN1CCN(Cc2nc(N)nc(N3CCOCC3)n2)CC1	7
C=CCn1c(SCC(=O)Nc2ccccc2F)nc2scc(-c3ccc(C)o3)c2c1=O	13
O=C(O/N=C1\CCCSc2ccccc21)c1ccc(Cl)c(Cl)c1	-2
CCOc1ccc(-n2c(SCC(=O)Nc3ccccc3F)nc3sc(C)c(C)c3c2=O)cc1	-7
CCCCOC(=O)c1c2c(n3ccccc13)C(=O)c1ccccc1C2=O	7
CC(=O)N1CCc2cc(S(=O)(=O)NC(CC(C)C)C(=O)NCc3ccccc3)ccc21 (configuration not stated)	3
COc1ccc(C)cc1N1CC(C(=O)N2CCC(C)CC2)CC1=O (configuration not stated)	7
O=C(OCn1nnc2ccccc21)c1cccs1	-3
O=C1C(=O)N(c2nnc(SCc3ccc(Cl)cc3)s2)C(c2cccc(O)c2)C1C(=O)c1cc2ccccc2o1 (configuration not stated)	-8
Oc1c(Br)cc(Br)nc1Br	2
O=C(O)CSc1cc(NS(=O)(=O)c2ccc(Br)cc2)c2ccccc2c1O	102*

High-throughput results as filed in PubChem BioAssay.
